This is an account of results in PubChem BioAssay (EPA / NIEHS).

The target in assay [1] is human Retinoid X Receptor beta (RXRb), RXRB (gene 6257) (UniProt P28702). Description: ATG_RXRb_TRANS: Attagene TRANS-FACTORIAL HepG2 Assay for human Retinoid X Receptor beta (RXRb) (AID 2283013; active = hit-call score of the fitted dose curve at least 0.9, where 1 is the maximum). The procedure, abridged: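 HepG2 cells transiently transfected with multiplexed reporter units driven by GAL4-UAS and exogenous chimeric NR-Gal4 proteins; treated 24 h. Reporter mRNA measured by RT-PCR, 6-FAM labelling and capillary electrophoresis; gain-of-signal fitted versus DMSO baseline.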

Assay [2] deals with human Thyroid Receptor alpha (THRa1), THRA (gene 7067) (UniProt P10827). Description: ATG_THRa1_TRANS: Attagene TRANS-FACTORIAL HepG2 Assay for human Thyroid Receptor alpha (THRa1) (AID 2283014; active = hit-call score of the fitted dose curve at least 0.9, where 1 is the maximum). In short, it runs like this:
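Reporter transcript induction, read by capillary electrophoresis of 6-FAM-labelled RT-PCR products, reflects activity of a transfected THRa1-Gal4 fusion in HepG2 liver cells. Cells were dosed for 24 h; activity was fitted in the positive direction against DMSO.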

In assay [3] the target is human Vitamin D Receptor (VDR), VDR (gene 7421) (UniProt P11473). Description: ATG_VDR_TRANS: Attagene TRANS-FACTORIAL HepG2 Assay for human Vitamin D Receptor (VDR) (AID 2283022; active = hit-call score of the fitted dose curve at least 0.9, where 1 is the maximum). The procedure, abridged: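 Steps: transfect HepG2 with GAL4-UAS-driven reporter constructs; dose compounds 24 h; isolate RNA, reverse-transcribe, PCR-amplify with 6-FAM-labelled primer extension and HpaI digestion; quantify fragments by capillary electrophoresis relative to DMSO.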

Read-out in assay [4]: E-selectin (Homo sapiens) (UniProt P16581)
Description: BSK_3C_Eselectin: BioMAP Diversity Plus: 3C Assay for Eselectin Biomarker Activity (AID 2283015).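 As to outcome: cell surface E-selectin protein quantified by ELISA 24 h after dosing.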 Particulars: primary human endothelial cells (HUVEC); actives raise or lower the signal. In short, it runs like this: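 ELISA read-out of E-selectin on endothelial monolayers after 24 h chemical treatment. Human umbilical vein primary cells served as the system, with DMSO defining baseline activity for bidirectional fitting.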

Read-out in assay [5]: Interleukin-1 alpha (IL1a), IL1A (gene 3552)
Description: BSK_BE3C_IL1a: BioMAP Diversity Plus: BE3C Assay for Interleukin-1 alpha (IL1a) Biomarker Activity (AID 2283016). To be noted: primary human bronchial epithelial cells; actives raise or lower the signal. In short, it runs like this:
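Human primary bronchial epithelial cells (BE3C system) were dosed with compound and IL-1a measured by ELISA 24 h later. Activity was fitted bidirectionally against DMSO baseline; cytotoxicity was tracked in parallel cultures by SRB total-protein staining.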

Read-out in assay [6]: Monocyte Chemoattractant Protein-1 (MCP1), CCL2 (gene 6347)
Description: BSK_3C_MCP1: BioMAP Diversity Plus: 3C Assay for Monocyte Chemoattractant Protein-1 (MCP1) Biomarker Activity (AID 2283017). Particulars: primary human endothelial cells (HUVEC); actives raise or lower the signal. The procedure, abridged:
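ELISA read-out of MCP-1 from human umbilical vein endothelial cell cultures harvested 24 h post-dosing. Gain or loss of signal was fitted relative to DMSO.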

Read-out in assay [7]: Monocyte Chemoattractant Protein-1 (MCP1), CCL2 (gene 6347)
The assay can be described thus: BSK_4H_MCP1: BioMAP Diversity Plus: 4H Assay for Monocyte Chemoattractant Protein-1 (MCP1) Biomarker Activity (AID 2283018). To be noted: primary human endothelial cells (HUVEC); actives raise or lower the signal. In short, it runs like this: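 Human umbilical vein endothelial cells (4H system) dosed with chemical; MCP-1 measured by ELISA 24 h after dosing. Bidirectional curve fitting against DMSO negative control as baseline; parallel SRB total-protein staining tracks overt cytotoxicity.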

Read-out in assay [8]: Human Leukocyte Antigen - DR isotype (HLADR), HLA-DRA (gene 3122)
Description: BSK_3C_HLADR: BioMAP Diversity Plus: 3C Assay for Human Leukocyte Antigen - DR isotype (HLADR) Biomarker Activity (AID 2283019). Particulars: primary human endothelial cells (HUVEC); actives raise or lower the signal. The procedure, abridged: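 ELISA readout of surface HLA-DR on human umbilical vein endothelium, taken 24 h after chemical treatment. Gain- and loss-of-signal were both fitted relative to DMSO.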

Read-out in assay [9]: Interleukin-8 (IL8), CXCL8 (gene 3576)
Description: BSK_3C_IL8: BioMAP Diversity Plus: 3C Assay for Interleukin-8 (IL8) Biomarker Activity (AID 2283020). Particulars: primary human endothelial cells (HUVEC); actives raise or lower the signal. In short, it runs like this:
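Primary human umbilical vein endothelial cells (3C system) were exposed to test chemical for 24 h, then IL-8 was quantified by ELISA. Responses were fitted bidirectionally against DMSO vehicle as baseline.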

A short description of assay [10]: BSK_3C_SRB: Viability Assessment in the BioMAP Diversity Plus: 3C Assay (AID 2283023).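 Also: fitted both ways against DMSO so a hit may be signal rise or drop.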 To be noted: primary human endothelial cells (HUVEC). In short, it runs like this:
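Absorbance at 560 nm of sulforhodamine B-stained (0.1%) total protein served as a cytotoxicity readout in human umbilical vein endothelial cells, 24 h after chemical treatment. Signal was fitted bidirectionally relative to DMSO.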

Read-out in assay [11]: Matrix Metallopeptidase 1 (MMP1), MMP1 (gene 4312)
The assay can be described thus: BSK_BE3C_MMP1: BioMAP Diversity Plus: BE3C Assay for Matrix Metallopeptidase 1 (MMP1) Biomarker Activity (AID 2283024). To be noted: primary human bronchial epithelial cells; actives raise or lower the signal. The procedure, abridged: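 Primary human bronchial epithelial cells were dosed with test chemicals, and MMP1 levels were measured by ELISA 24 h later. Data were fitted bidirectionally against DMSO as the negative control and activity baseline.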

Read-out in assay [12]: Pselectin, SELP (gene 6403)
The assay can be described thus: BSK_4H_Pselectin: BioMAP Diversity Plus: 4H Assay for Pselectin Biomarker Activity (AID 2283026). Particulars: primary human endothelial cells (HUVEC); actives raise or lower the signal. The procedure, abridged: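 Primary human umbilical vein endothelial cells were exposed to test chemical for 24 h, then cell-surface P-selectin was quantified by ELISA. Activity was fitted bidirectionally against DMSO as negative control and baseline.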

A short description of assay [13]: BSK_4H_SRB: Viability Assessment in the BioMAP Diversity Plus: 4H Assay (AID 2283027).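 Also: cells exposed to compound for 24 h before staining.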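 As to AC50: curves fitted both ways versus DMSO so AC50 may be loss or gain.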 Particulars: primary human endothelial cells (HUVEC). In short, it runs like this: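 Absorbance at 560 nm of SRB-stained total protein served as the viability read-out in confluent primary human umbilical vein endothelium 24 h after chemical treatment. Curves were fitted bidirectionally against DMSO as negative control.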

Assay [14] is described as follows: BSK_BE3C_SRB: Viability Assessment in the BioMAP Diversity Plus: BE3C Assay (AID 2283028).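 As to AC50: fitted both ways so AC50 may mark signal gain or loss versus DMSO.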 To be noted: primary human bronchial epithelial cells. The procedure, abridged:
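Cells (human bronchial epithelial, primary) are treated with chemicals, and after 24 h the parallel cultures are fixed in 10% TCA. These are then stained with 0.1% SRB and read at 560 nm. Gain or loss of signal is fitted relative to DMSO.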

Read-out in assay [15]: Thrombomodulin, THBD (gene 7056)
The assay can be described thus: BSK_3C_Thrombomodulin: BioMAP Diversity Plus: 3C Assay for Thrombomodulin Biomarker Activity (AID 2283029). Particulars: primary human endothelial cells (HUVEC); actives raise or lower the signal. The procedure, abridged:
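Primary human umbilical vein endothelial cells (3C system) were exposed to chemical for 24 h, then thrombomodulin levels were measured by ELISA. Activity was fitted bidirectionally against the DMSO negative control as baseline.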

Read-out in assay [16]: Urokinase-type plasminogen activator receptor (uPAR), PLAUR (gene 5329)
The assay can be described thus: BSK_4H_uPAR: BioMAP Diversity Plus: 4H Assay for Urokinase-type plasminogen activator receptor (uPAR) Biomarker Activity (AID 2283030). To be noted: primary human endothelial cells (HUVEC); actives raise or lower the signal. In short, it runs like this:
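Cell-surface uPAR ELISA signal, measured 24 h after dosing human umbilical vein endothelial cells, was analyzed with bidirectional fitting relative to DMSO. Parallel SRB staining of total protein tracked overt cytotoxicity.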

Read-out in assay [17]: Vascular endothelial growth factor receptor 2 (Homo sapiens) (UniProt P35968)
The assay can be described thus: BSK_4H_VEGFRII: BioMAP Diversity Plus: 4H Assay for Vascular endothelial growth factor receptor 2 (VEGFR2) Biomarker Activity (AID 2283031).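 As to AC50: cell-surface VEGFR2 protein level quantified by ELISA.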 To be noted: primary human endothelial cells (HUVEC); actives raise or lower the signal. In short, it runs like this: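 ELISA read-out of VEGFRII in primary human umbilical vein endothelium, taken 24 h after chemical treatment. Responses are expressed relative to DMSO, with bidirectional fitting.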

Read-out in assay [18]: Human Leukocyte Antigen - DR isotype (HLADR), HLA-DRA (gene 3122)
Description: BSK_BE3C_HLADR: BioMAP Diversity Plus: BE3C Assay for Human Leukocyte Antigen - DR isotype (HLADR) Biomarker Activity (AID 2283032). To be noted: primary human bronchial epithelial cells; actives raise or lower the signal. In short, it runs like this:
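Human primary bronchial epithelial cells in the BE3C system were exposed to chemicals for 24 h, after which HLA-DR levels were quantified by ELISA. Activity was fitted bidirectionally, gain or loss of signal, against DMSO as negative control and baseline.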

Results filed as inconclusive are left out. Activity calls are given as the source filed them. The calls were made as follows, unless noted: active = hit-call score of the fitted dose curve at least 0.9, where 1 is the maximum; inactive = score below 0.9.

Chain of human Thyroid Receptor alpha (THRa1), THRA (gene 7067) (P10827 whole entry, looked up, the tested form may be a part): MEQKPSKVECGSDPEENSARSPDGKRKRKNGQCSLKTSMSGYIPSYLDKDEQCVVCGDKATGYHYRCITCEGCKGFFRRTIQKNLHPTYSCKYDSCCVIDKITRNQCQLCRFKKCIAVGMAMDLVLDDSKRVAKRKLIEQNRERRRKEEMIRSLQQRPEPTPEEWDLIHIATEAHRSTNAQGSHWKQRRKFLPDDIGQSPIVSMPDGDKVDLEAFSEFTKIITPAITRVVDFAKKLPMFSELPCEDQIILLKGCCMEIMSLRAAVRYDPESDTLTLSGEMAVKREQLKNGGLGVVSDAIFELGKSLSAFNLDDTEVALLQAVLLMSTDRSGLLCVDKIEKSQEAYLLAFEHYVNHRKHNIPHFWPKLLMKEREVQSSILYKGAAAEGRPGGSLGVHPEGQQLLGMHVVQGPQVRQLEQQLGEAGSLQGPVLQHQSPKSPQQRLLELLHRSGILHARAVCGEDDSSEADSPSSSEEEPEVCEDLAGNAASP
Chain of human Retinoid X Receptor beta (RXRb), RXRB (gene 6257) (P28702 whole entry, looked up, the tested form may be a part): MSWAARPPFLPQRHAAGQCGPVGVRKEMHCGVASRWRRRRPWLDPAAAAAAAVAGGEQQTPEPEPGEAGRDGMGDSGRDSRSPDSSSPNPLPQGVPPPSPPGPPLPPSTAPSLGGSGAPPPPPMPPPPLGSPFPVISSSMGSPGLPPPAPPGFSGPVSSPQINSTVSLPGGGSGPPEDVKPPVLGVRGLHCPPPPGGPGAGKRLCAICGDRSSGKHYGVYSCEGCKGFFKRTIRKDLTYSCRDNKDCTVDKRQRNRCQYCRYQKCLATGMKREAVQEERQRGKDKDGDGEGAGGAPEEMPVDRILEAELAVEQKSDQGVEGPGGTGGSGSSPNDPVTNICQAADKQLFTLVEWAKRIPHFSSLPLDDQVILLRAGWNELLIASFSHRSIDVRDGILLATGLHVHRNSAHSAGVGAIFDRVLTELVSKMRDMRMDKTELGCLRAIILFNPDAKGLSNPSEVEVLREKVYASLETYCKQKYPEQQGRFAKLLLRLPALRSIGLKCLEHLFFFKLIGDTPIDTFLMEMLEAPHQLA
Chain of E-selectin (Homo sapiens) (P16581 whole entry, looked up): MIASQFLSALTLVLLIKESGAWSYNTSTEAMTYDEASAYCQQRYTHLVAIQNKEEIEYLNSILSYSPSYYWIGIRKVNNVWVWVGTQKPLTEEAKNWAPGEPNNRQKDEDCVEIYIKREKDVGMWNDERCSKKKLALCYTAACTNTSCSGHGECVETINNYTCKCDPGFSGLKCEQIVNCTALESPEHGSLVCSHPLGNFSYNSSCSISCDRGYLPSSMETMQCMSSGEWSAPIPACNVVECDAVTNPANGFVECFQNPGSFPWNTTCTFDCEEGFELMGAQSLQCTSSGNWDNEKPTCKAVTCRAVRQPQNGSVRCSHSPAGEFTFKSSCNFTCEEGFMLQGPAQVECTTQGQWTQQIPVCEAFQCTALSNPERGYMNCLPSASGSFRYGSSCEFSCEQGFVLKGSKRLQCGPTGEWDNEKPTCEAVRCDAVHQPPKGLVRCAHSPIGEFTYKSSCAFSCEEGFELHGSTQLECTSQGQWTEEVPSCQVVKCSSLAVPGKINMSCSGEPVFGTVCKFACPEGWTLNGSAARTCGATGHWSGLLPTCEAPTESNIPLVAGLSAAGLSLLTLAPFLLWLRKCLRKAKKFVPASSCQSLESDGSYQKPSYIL
Chain of human Vitamin D Receptor (VDR), VDR (gene 7421) (P11473 whole entry, looked up, the tested form may be a part): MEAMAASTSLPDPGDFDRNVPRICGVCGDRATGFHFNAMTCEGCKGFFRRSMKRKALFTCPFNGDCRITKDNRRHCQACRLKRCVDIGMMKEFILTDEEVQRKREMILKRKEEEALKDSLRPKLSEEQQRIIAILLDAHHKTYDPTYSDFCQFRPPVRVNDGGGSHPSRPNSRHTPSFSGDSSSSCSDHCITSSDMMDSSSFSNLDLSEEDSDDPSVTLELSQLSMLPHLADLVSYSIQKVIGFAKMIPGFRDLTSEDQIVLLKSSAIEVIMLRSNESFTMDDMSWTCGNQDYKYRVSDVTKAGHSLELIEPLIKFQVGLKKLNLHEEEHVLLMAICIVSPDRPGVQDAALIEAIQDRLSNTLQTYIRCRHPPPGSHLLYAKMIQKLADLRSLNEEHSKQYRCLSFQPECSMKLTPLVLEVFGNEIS

On to `CC(C)=CCCC(C)CC=O` (stereo not drawn), for which the call in assay [1], in assay [2] and in assay [3] was inactive.
A word on the AC50: it is the concentration giving half of the maximal activity seen. For `C=CCOc1nc(OCC=C)nc(OCC=C)n1`, in [1], the AC50 is 81 µM (active). For the same compound, the compound was called inactive in assay [2] and in [3].
Consider `CC(C)(C)c1n[nH]c(=S)n(N)c1=O`, for which the result in assay [1], in [2] and in assay [3] was inactive.
For `CC1CCC(C(C)CS)CC1S` (stereo not drawn), the AC50 was 59.9 µM (active) in [1]; 30.6 µM (active) in assay [4]; 20 µM (active) in assay [5]; 20 µM (active) in [6]; 20 µM (active) in assay [7]; 35.1 µM (active) in assay [8]. The AC50 in [10] is 20 µM (active); in assay [11], 36.6 µM (active); in assay [12], 23.9 µM (active); in assay [13], 30.9 µM (active); in assay [14], 29.9 µM (active); in assay [16], 36.4 µM (active). The outcome in [9], in assay [3], in assay [15] and in [17] was inactive.
For the compound `CCCCCCCCCCCCCC(=O)O`, in [1], the AC50 was 69.7 µM (active). In addition, the outcome in [2] and in assay [3] was inactive.
As for `c1ccc2sc(SN(C3CCCCC3)C3CCCCC3)nc2c1`, the result in [1], in [2], in [5], in assay [9], in [3] and in assay [13] was inactive. Further, the result in assay [14], in assay [15] and in assay [16] was inactive. Also, the AC50 was 1.78 µM (active) in assay [4]; 10.1 µM (active) in assay [6]; 4.34 µM (active) in assay [7]; 10.2 µM (active) in [8]; 6.8 µM (active) in assay [10]; 6.54 µM (active) in assay [11]. Besides, the AC50 was 5.21 µM (active) in assay [12] and 5.07 µM (active) in assay [17].
Consider `O=C1CCCCCCCCCCCCCCO1`, for which the AC50 in assay [1] is 100 µM (active); in assay [4], 20 µM (active); in assay [5], 20 µM (active); in assay [6] it was 26.5 µM (active); in assay [7], 25.4 µM (active); in [8] it was 20 µM (active). Further, the AC50 in assay [9] was 33.6 µM (active); in assay [10], 27.1 µM (active); in assay [12] it was 27.6 µM (active); in assay [13], 27.4 µM (active); in assay [14], 9.72 µM (active); in assay [15], 20 µM (active). Further, the AC50 in [16] was 23.7 µM (active). Also, the compound was classed as inactive in [3], in assay [11] and in assay [17].
As to `CC(C)(C)c1cc(CCC(=O)NN)cc(C(C)(C)C)c1O`, the compound was called inactive in assay [1] and in assay [3].
With `CC(C)(COC(=O)c1ccccc1)COC(=O)c1ccccc1`, the compound was called inactive in [1], in assay [2], in [5], in assay [9], in assay [11] and in assay [14]. For the same compound, the result in assay [15], in [16] and in [18] was inactive. Besides, the half-maximal activity concentration (AC50) in [4] was 20 µM (active); in [6], 34.4 µM (active); in assay [7] it was 11.3 µM (active); in assay [8] it was 27.8 µM (active); in assay [10], 26.8 µM (active); in assay [12], 31.7 µM (active). Besides, the AC50 in assay [13] was 23.2 µM (active); in [17], 28.4 µM (active).
As for `CC1=CC(=O)NS(=O)(=O)O1`, the outcome in [1], in assay [2] and in assay [3] was inactive.
In the case of `CCN(CC)CCOC(=O)c1ccc(N)cc1`, the compound was called inactive in [1], in assay [2] and in [3].
As to `CCCCCCCCCCCCCCCCCC(=O)OCC(CC)CCCC` (stereo not drawn), the call in assay [1], in [4], in [5], in assay [6], in assay [7] and in assay [8] was inactive. Besides, the outcome in assay [9], in assay [3], in [10], in assay [11], in assay [12] and in [13] was inactive. Besides, the outcome in assay [14], in assay [15], in assay [16], in assay [17] and in assay [18] was inactive.
